# Laboratory results as given in the supplement of paper PMC7411054.
# Where a name gives a salt, the structure may show the parent alone.
# Columns and labels:
# Details in all cases: treatment time: 24 h
# [1] = system: A549-ACTB-RAB5A; test: lowest phenotypically active concentration; higher = less potent
# How it was run: (§1)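 Cells from fifteen gene-edited reporter lines (A549, HepG2 and WPMY1) were treated for 24 h at 0.3, 1, 3 or 9 µM and imaged live, four wells per condition. Features were normalised per well to solvent control wells. A condition deviated if ≥3 of 4 wells passed the 95th percentile of control Euclidean distances and was reproducible if its median replicate Pearson correlation beat the 95th percentile of non-replicates; phenotypic activity needed both.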
# [2] = system: A549-GM130-SQSTM1; test: as above
# How it was run: as §1
# [3] = system: A549-TUBA1B-RELA; test: as above
# How it was run: as §1
# [4] = system: WPMY1-ACTB-RAB5A; test: as above
# How it was run: as §1
# [5] = system: A549-ACTB-RAB5A; test: phenotypically active (imaging signature differs from DMSO and reproducible) at any of 0.3-9 uM (binary (1 = active, 0 = inactive)); higher = active
# How it was run: as §1
# [6] = system: A549-CANX-COX4; test: as above
# How it was run: as §1
# [7] = system: A549-GM130-SQSTM1; test: as above
# How it was run: as §1
# [8] = system: A549-TP53BP1-CLTA; test: as above
# How it was run: as §1
# [9] = system: A549-TUBA1B-RELA; test: as above
# How it was run: as §1
# [10] = system: HepG2-ACTB-RAB5A; test: as above
# How it was run: as §1
# [11] = system: HepG2-CANX-COX4; test: as above
# How it was run: as §1
# [12] = system: HepG2-GM130-SQSTM1; test: as above
# How it was run: as §1
# [13] = system: HepG2-TP53BP1-CLTA; test: as above
# How it was run: as §1
# [14] = system: HepG2-TUBA1B-RELA; test: as above
# How it was run: as §1
# [15] = system: WPMY1-ACTB-RAB5A; test: as above
# How it was run: as §1
# [16] = system: WPMY1-CANX-COX4; test: as above
# How it was run: as §1
# [17] = system: WPMY1-GM130-SQSTM1; test: as above
# How it was run: as §1
# [18] = system: WPMY1-TP53BP1-CLTA; test: as above
# How it was run: as §1
# [19] = system: WPMY1-TUBA1B-RELA; test: as above
# How it was run: as §1
# [20] = system: WPMY1-CANX-COX4; test: lowest phenotypically active concentration; higher = less potent
# How it was run: as §1
Structure (SMILES),lowest phenotypically active concentration [1],lowest phenotypically active concentration [2],lowest phenotypically active concentration [3],lowest phenotypically active concentration [4],phenotypically active [5],phenotypically active [6],phenotypically active [7],phenotypically active [8],phenotypically active [9],phenotypically active [10],phenotypically active [11],phenotypically active [12],phenotypically active [13],phenotypically active [14],phenotypically active [15],phenotypically active [16],phenotypically active [17],phenotypically active [18],phenotypically active [19],lowest phenotypically active concentration [20]
CN1CCN([C@H]2CC[C@H](n3cc(-c4ccc(Oc5ccccc5)cc4)c4c(N)ncnc43)CC2)CC1,≤ 0.3 µM,≤ 0.3 µM,≤ 0.3 µM,≤ 0.3 µM,1 (active),1 (active),1 (active),1 (active),1 (active),1 (active),1 (active),1 (active),1 (active),1 (active),1 (active),0 (inactive),1 (active),1 (active),1 (active),–
O=C1NC(=O)[C@@H](c2cn3c4c(cccc24)CCC3)[C@@H]1c1c[nH]c2ccccc12 [tivantinib],1 µM,1 µM,3 µM,≤ 0.3 µM,1 (active),1 (active),1 (active),1 (active),1 (active),1 (active),1 (active),1 (active),1 (active),1 (active),1 (active),1 (active),1 (active),1 (active),1 (active),1 µM
N#CC[C@@H](C1CCCC1)n1cc(-c2ncnc3[nH]ccc23)cn1 [ruxolitinib-(S)],3 µM,9 µM,9 µM,9 µM,1 (active),1 (active),1 (active),1 (active),1 (active),0 (inactive),1 (active),1 (active),1 (active),1 (active),1 (active),1 (active),0 (inactive),0 (inactive),1 (active),9 µM
CNC(=O)c1cc(Oc2ccc(NC(=O)Nc3ccc(Cl)c(C(F)(F)F)c3)cc2)ccn1 [sorafenib],3 µM,9 µM,9 µM,≤ 0.3 µM,1 (active),1 (active),1 (active),1 (active),1 (active),1 (active),1 (active),1 (active),1 (active),1 (active),1 (active),1 (active),1 (active),0 (inactive),1 (active),3 µM
Nc1ncnc(Nc2ccc(OCc3ccccc3)c(Cl)c2)c1/C=N/OCCN1CCOCC1,3 µM,3 µM,1 µM,–,1 (active),1 (active),1 (active),1 (active),1 (active),1 (active),0 (inactive),1 (active),1 (active),1 (active),0 (inactive),0 (inactive),0 (inactive),0 (inactive),0 (inactive),–
CC(C)(C)c1cc(NC(=O)Nc2ccc(-c3cn4c(n3)sc3cc(OCCN5CCOCC5)ccc34)cc2)no1 [quizartinib],3 µM,1 µM,3 µM,3 µM,1 (active),1 (active),1 (active),1 (active),1 (active),1 (active),0 (inactive),1 (active),0 (inactive),1 (active),1 (active),1 (active),1 (active),1 (active),1 (active),1 µM
CCCCNNC(=O)c1ccc(Br)cc1,1 µM,3 µM,3 µM,–,1 (active),1 (active),1 (active),1 (active),1 (active),1 (active),1 (active),1 (active),1 (active),1 (active),0 (inactive),1 (active),1 (active),1 (active),1 (active),9 µM
CC(C)(C)c1nc(-c2cccc(NS(=O)(=O)c3c(F)cccc3F)c2F)c(-c2ccnc(N)n2)s1 [dabrafenib],≤ 0.3 µM,≤ 0.3 µM,≤ 0.3 µM,1 µM,1 (active),1 (active),1 (active),1 (active),1 (active),1 (active),1 (active),1 (active),1 (active),1 (active),1 (active),1 (active),0 (inactive),0 (inactive),1 (active),1 µM
S=C(S)N1CCCC1 [Pyrrolidinedithiocarbamate ammonium],3 µM,3 µM,3 µM,–,1 (active),1 (active),1 (active),1 (active),1 (active),1 (active),1 (active),1 (active),1 (active),1 (active),0 (inactive),0 (inactive),1 (active),0 (inactive),0 (inactive),–
O=C(O)[C@]1(Cc2cccc(Nc3nccs3)n2)CC[C@@H](Oc2cccc(Cl)c2F)CC1,≤ 0.3 µM,≤ 0.3 µM,1 µM,≤ 0.3 µM,1 (active),1 (active),1 (active),1 (active),1 (active),1 (active),1 (active),1 (active),1 (active),1 (active),1 (active),1 (active),0 (inactive),1 (active),1 (active),1 µM
Cn1cnc2c(F)c(Nc3ccc(Br)cc3Cl)c(C(=O)NOCCO)cc21 [selumetinib],≤ 0.3 µM,≤ 0.3 µM,≤ 0.3 µM,9 µM,1 (active),1 (active),1 (active),1 (active),1 (active),1 (active),1 (active),1 (active),1 (active),1 (active),1 (active),0 (inactive),1 (active),1 (active),0 (inactive),–
O=C(NOC[C@H](O)CO)c1ccc(F)c(F)c1Nc1ccc(I)cc1F,≤ 0.3 µM,≤ 0.3 µM,1 µM,1 µM,1 (active),1 (active),1 (active),1 (active),1 (active),1 (active),1 (active),1 (active),1 (active),1 (active),1 (active),0 (inactive),1 (active),1 (active),0 (inactive),–
Cc1ncc(-c2ccnc(Nc3ccc(S(C)(=O)=O)cc3)n2)n1C(C)C,≤ 0.3 µM,≤ 0.3 µM,≤ 0.3 µM,≤ 0.3 µM,1 (active),1 (active),1 (active),1 (active),1 (active),1 (active),1 (active),1 (active),1 (active),1 (active),1 (active),1 (active),1 (active),1 (active),1 (active),≤ 0.3 µM
COc1cc2nc(N3CCN(C(=O)C4COc5ccccc5O4)CC3)nc(N)c2cc1OC (stereo not given) [doxazosin],9 µM,9 µM,3 µM,9 µM,1 (active),1 (active),1 (active),1 (active),1 (active),1 (active),0 (inactive),1 (active),1 (active),1 (active),1 (active),1 (active),1 (active),1 (active),0 (inactive),9 µM
CN(C)CCCN1c2ccccc2Sc2ccc(Cl)cc21 [chlorpromazine],3 µM,3 µM,3 µM,9 µM,1 (active),1 (active),1 (active),1 (active),1 (active),0 (inactive),1 (active),1 (active),1 (active),1 (active),1 (active),1 (active),0 (inactive),1 (active),1 (active),9 µM
N=C(N)c1ccc(OCCCCCOc2ccc(C(=N)N)cc2)cc1 [pentamidine],1 µM,1 µM,1 µM,–,1 (active),1 (active),1 (active),1 (active),1 (active),1 (active),1 (active),0 (inactive),1 (active),1 (active),0 (inactive),0 (inactive),1 (active),0 (inactive),0 (inactive),–
Cc1cc2c(F)c(Oc3ncnn4cc(OC[C@@H](C)O)c(C)c34)ccc2[nH]1 [brivanib],9 µM,9 µM,9 µM,3 µM,1 (active),1 (active),1 (active),1 (active),1 (active),1 (active),1 (active),1 (active),1 (active),1 (active),1 (active),1 (active),0 (inactive),1 (active),1 (active),9 µM
CN1CCN(C(=O)CN[C@H]2C[C@@H]2c2ccc(OCc3ccccc3)cc2)CC1 [RN 1 dihydrochloride],3 µM,9 µM,3 µM,9 µM,1 (active),1 (active),1 (active),1 (active),1 (active),1 (active),0 (inactive),1 (active),1 (active),1 (active),1 (active),1 (active),1 (active),1 (active),1 (active),9 µM
COc1cc2c(cc1O)CC[C@@H]1[C@@H]2CC[C@]2(C)[C@@H](O)CC[C@@H]12 [2-methoxyestradiol],1 µM,1 µM,1 µM,1 µM,1 (active),1 (active),1 (active),1 (active),1 (active),1 (active),1 (active),1 (active),1 (active),1 (active),1 (active),1 (active),0 (inactive),1 (active),1 (active),1 µM
O=C1N=C(NCc2cccs2)S/C1=C\c1ccc2ncccc2c1,3 µM,1 µM,3 µM,3 µM,1 (active),1 (active),1 (active),1 (active),1 (active),0 (inactive),1 (active),1 (active),1 (active),1 (active),1 (active),1 (active),1 (active),1 (active),1 (active),3 µM
O=C(NCCCNc1nc(Nc2cccc(NC(=O)N3CCCC3)c2)ncc1I)c1cccs1,1 µM,3 µM,3 µM,3 µM,1 (active),1 (active),1 (active),1 (active),1 (active),1 (active),1 (active),1 (active),1 (active),1 (active),1 (active),1 (active),1 (active),1 (active),1 (active),3 µM
